# Results filed as inconclusive are left out. Where a call stands in place of a potency, no number is given. Activity calls are given as the source filed them. The call rests on the fitted dose curve; in most records, active means well fitted curve in the direction sought with a large enough effect in the repeat runs; inconclusive means weak or mixed curves; inactive means no such curve, though single readings can be large; an effect the other way counts as inactive or inconclusive.
# Biological target: Cytochrome P450 2D6 (Homo sapiens) (UniProt P10635)
# Sequence (P10635 whole entry, looked up): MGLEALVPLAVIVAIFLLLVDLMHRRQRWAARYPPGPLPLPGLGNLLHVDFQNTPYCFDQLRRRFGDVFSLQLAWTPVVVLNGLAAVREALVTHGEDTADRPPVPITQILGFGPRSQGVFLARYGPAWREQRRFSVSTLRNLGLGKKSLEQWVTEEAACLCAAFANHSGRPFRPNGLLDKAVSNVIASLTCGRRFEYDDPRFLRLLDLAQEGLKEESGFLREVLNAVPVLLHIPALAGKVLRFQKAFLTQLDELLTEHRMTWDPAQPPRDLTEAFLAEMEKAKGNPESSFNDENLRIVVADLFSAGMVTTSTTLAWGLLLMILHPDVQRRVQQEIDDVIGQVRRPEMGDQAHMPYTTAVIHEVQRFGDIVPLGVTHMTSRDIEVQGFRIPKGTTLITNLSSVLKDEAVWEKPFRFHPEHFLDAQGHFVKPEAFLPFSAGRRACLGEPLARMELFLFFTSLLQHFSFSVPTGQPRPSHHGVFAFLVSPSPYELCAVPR
# Test: Cytochrome P450 family 2 subfamily D member 6 (CYP2D6) small molecule antagonists: luciferase biochemical (cell-free) qHTS assay (AID 1645840); further: nearly all actives have a fitted effect of over 55% in size
# Conditions: P450-Glo CYP2D6 enzyme, luciferin luminescence, 1 h; series mostly up to 57.4 µM
# Procedure, shortened: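 P450-Glo CYP2D6 system: proluciferin substrate converted by enzyme to luciferin, read by luminescence proportional to activity. Enzyme-substrate mix with compound 10 min at room temperature, then NADPH regeneration 1 h before detection reagent.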
# Potency means the concentration at half of the fitted maximal effect.
row,Structure (SMILES),Potency
1,OCC(S)CS (stereo unspecified),16.9 µM (active)
2,O=C(C1CC1)N1CC[C@@H](Cc2n[nH]c(=O)n2-c2ccc(-c3ccc4occc4c3)cc2)C1,13.5 µM (active)
3,COC(=O)CCC(=O)CN,inactive
4,COc1ccc([C@@H]2N[C@H](C(=O)O)Cc3c2[nH]c2ccccc32)cc1CN1CCN(c2ccccc2F)CC1,13.5 µM (active)
5,O=C(Nc1ccc(Br)cc1)c1cc(Br)c(Br)s1,9.52 µM (active)
6,O=C1NC(=Nc2ccccc2F)S/C1=C\c1ccc(C(=O)O)cc1,inactive
7,O=C(O)CCC(=O)C(=O)O,inactive

# Biological target: Cytochrome P450 3A4 (Homo sapiens) (UniProt P08684)
# Sequence (P08684 whole entry, looked up): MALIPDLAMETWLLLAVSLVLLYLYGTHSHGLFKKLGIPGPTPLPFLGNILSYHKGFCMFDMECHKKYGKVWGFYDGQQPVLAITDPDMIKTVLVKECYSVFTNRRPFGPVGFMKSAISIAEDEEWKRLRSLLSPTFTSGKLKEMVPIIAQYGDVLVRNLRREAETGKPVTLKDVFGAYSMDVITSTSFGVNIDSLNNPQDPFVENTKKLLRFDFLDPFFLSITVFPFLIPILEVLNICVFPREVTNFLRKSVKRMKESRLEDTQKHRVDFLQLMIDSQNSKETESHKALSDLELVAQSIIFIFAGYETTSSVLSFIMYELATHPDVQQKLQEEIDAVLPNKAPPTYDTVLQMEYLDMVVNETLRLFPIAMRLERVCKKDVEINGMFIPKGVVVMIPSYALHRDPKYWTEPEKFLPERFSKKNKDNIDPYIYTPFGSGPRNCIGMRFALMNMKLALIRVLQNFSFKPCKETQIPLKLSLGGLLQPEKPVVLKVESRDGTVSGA
# Test: Cytochrome P450 family 3 subfamily A member 4 (CYP3A4) small molecule antagonists: luciferase qHTS assay (AID 1645841); further: nearly all actives have a fitted effect of over 45% in size
# Conditions: P450-Glo CYP3A4 enzyme assay, luciferin luminescence; series mostly up to 57.4 µM
# Procedure, shortened: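 P450-Glo CYP3A4 enzyme with proluciferin substrate was preincubated with DMSO-dissolved compounds for 10 min at room temperature. NADPH regeneration solution started a 1 h reaction. Detection reagent stopped it, and luminescence was read after 20 min.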
row,Structure (SMILES),Potency
1,CNc1nc(Nc2cnn([C@H]3CCN(C4COC4)C[C@@H]3F)c2Cl)ncc1C(F)(F)F,inactive
2,CNC1CCN(C(Cc2cccc(-c3ccncc3)c2)C(=O)c2sc3c(F)ccc(F)c3c2Cl)CC1 (stereo unspecified),0.12 µM (active)
3,C#Cc1cnc2[nH]c(=O)n(C(CC)CC)c2n1,inactive
4,O=C(NC[C@H](O)CN1CCc2ccccc2C1)c1cc(NC2COC2)ncn1,inactive
5,COCCN(C)Cc1ccc2nc3sc(C(=O)N(C)C4CCCCC4)cn3c2c1,inactive
6,COc1cc2c(Nc3ccc(Cl)c(Cl)c3F)ncnc2cc1OCC1C[C@@H]2CN(C)C[C@@H]2C1 (stereo partly specified),inactive
7,c1ccc(C(OC2CCN(CCCc3nn[nH]n3)CC2)c2ccccc2)cc1,inactive
8,Nc1nc(N)c2nc(CNc3ccc(C(=O)N[C@@H](CCC(=O)O)C(=O)O)cc3)cnc2n1,inactive
9,O=C(C1CC1)N1CC[C@@H](Cc2n[nH]c(=O)n2-c2ccc(-c3ccc4occc4c3)cc2)C1,6.74 µM (active)

# — PubChem BioAssay (NCATS)
